Bioassay records as filed in PubChem BioAssay.
Rows were chosen to be rich in hits. Some 4.1% of all compounds tested hit in one or more screens of this group.
DAX1 inh-1: blocks DAX1 repression of SF-1 activated StAR promoter. HEK293T StAR-luciferase reporter, SF-1/DAX-1 repression relief. inhibition, % at 6.8 µM. actives 1.1% (n = 370,000);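 active = inhibition above the mean over all tested compounds plus 3 SD, cut at about 3.6% in these data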;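 note: 0% = DAX-1 cells with DMSO and 100% = cells lacking DAX-1 with DMSO; higher inhibition means more luminescence from relief of DAX-1 repression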
hgDAF-12 ag: hgDAF-12 agonism, primary luciferase screen | HEK293 GAL4-hgDAF12 UAS-luciferase reporter, agonist luminescence; normalized to butyrate control | activation, % at 6.8 µM | actives 1.8% (n = 370,000) | AID 687014;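 active = activation above a cutoff set at the mean of all screened compounds plus 3 SD, cut at about 10% in these data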;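 note: 0% = DMSO wells and 100% = sodium butyrate wells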
hcDAF12 agonist: activates DAF-12 receptor from parasite H. contortus. HEK293 hcDAF-12 lit1-tk-luc reporter, luminescence; 0% DMSO, 100% Δ7-dafachronic acid. activation, % at 6.8 µM. actives 1.4% (n = 370,000). AID 652067;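 active = activation above the mean of all tested compounds plus 3 SD, cut at about 5.5% in these data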;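 note: 100% = response to 3 µM Δ7-dafachronic acid high control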
ssDAF-12 act: activators of S. stercoralis DAF-12 nuclear receptor | actives 1% (n = 370,000) | HEK293 ssDAF-12/GRIP1 lit1-tk-luc reporter, luminescence; % of 3 µM dafachronic acid response | activation, % at 6.8 µM;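 active = activation above the mean over all tested compounds plus 3 SD, cut at about 0.9% in these data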;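 note: 0% = DMSO-only wells and 100% = 3 µM delta7-dafachronic acid wells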
DAX1 inh-2: inhibits human nuclear receptor DAX1. actives 0.99% (n = 340,000). inhibition, % at 6.75 µM. HEK293 Gal4-DAX1 luciferase reporter, luminescence. P51843;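 active = inhibition above the mean over all tested compounds plus 3 SD, cut at about 4.2% in these data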;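 note: 0% = DAX1-transfected cells with DMSO and 100% = empty-vector control cells with DMSO; inhibition shows as a rise in luminescence from relieved DAX1 repression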
DAX1 inh confirm: NR0B1 (human) inhibition, confirmation; actives 87% (n = 2,400); HEK293T StAR-promoter luciferase reporter, SF-1/DAX-1 repression; inhibition, % at 6.8 µM; AID 652134; shares compounds with DAX1 inh-1;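 active = inhibition above the average of every tested compound plus 3 SD, cut at about 3.8% in these data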;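 note: 0% = DAX-1 cells with DMSO and 100% = no DAX-1 control cells with DMSO; active compounds raise luminescence by relieving repression of the StAR reporter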
Target sequence (P51843 whole entry, looked up): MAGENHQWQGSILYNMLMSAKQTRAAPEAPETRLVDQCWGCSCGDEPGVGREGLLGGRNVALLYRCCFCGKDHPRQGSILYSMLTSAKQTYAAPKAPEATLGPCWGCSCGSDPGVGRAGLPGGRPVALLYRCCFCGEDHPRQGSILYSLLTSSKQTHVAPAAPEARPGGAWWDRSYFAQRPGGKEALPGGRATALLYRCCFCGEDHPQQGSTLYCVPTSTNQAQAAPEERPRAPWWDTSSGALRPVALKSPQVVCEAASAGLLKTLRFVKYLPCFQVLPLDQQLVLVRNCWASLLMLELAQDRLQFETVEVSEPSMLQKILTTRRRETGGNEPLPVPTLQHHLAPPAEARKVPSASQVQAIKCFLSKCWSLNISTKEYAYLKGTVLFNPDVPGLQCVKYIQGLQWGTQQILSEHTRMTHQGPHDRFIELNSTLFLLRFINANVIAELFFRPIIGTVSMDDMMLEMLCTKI
SF1 mutant ctr: counter-screen for DAX1 inhibitors: nonselective inhibitors with SF-1 AF2 mutant; inhibition, % at 6.8 µM; actives 78% (n = 2,400); HEK293 StAR-luciferase, luminescence; AID 652136; shares compounds with DAX1 inh-1;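 active = inhibition above the mean of all tested compounds plus 3 SD, cut at about 3% in these data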;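 note: 0% = DAX-1 transfected cells with DMSO and 100% = cells without DAX-1 with DMSO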
LXRb hcDAF ctr: LXR-beta agonism as hcDAF-12 counter-screen; HEK293 Gal4-LXR tk-luc reporter, luminescence, 24 h; normalized: DMSO 0%, positive control 100%; 3,400 tested, under 10 active; shares compounds with hcDAF12 agonist; activation, % at 6.8 µM;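 active = mean percent activation of the reporter above a cutoff set as the average over tested compounds plus their standard deviation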
hcDAF12 conf: hcDAF-12 agonism, confirmation assay | shares compounds with hcDAF12 agonist | HEK293 hcDAF-12 lit1-tk-luc reporter, luminescence; % of Δ7-dafachronic acid response | activation, % at 6.8 µM | actives 61% (n = 3,400);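 active = mean activation across triplicate tests above the threshold derived from the earlier primary screen, cut at about 5.5% in these data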;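 note: 0% = DMSO only wells and 100% = 3 µM Δ7-dafachronic acid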
hgDAF12 conf: confirmation of H. glycines DAF-12 agonists; HEK293 GAL4-hgDAF12 luciferase reporter, agonist mode; percent of butyrate response; shares compounds with hgDAF-12 ag; actives 80% (n = 3,300); activation, % at 6.8 µM;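 active = mean activation over triplicate wells above the hit cutoff derived from the earlier primary screen, cut at about 11% in these data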;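 note: 0% = DMSO low control and 100% = 2 mM sodium butyrate high control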
LXR ag 2: counter-screen for DAF-12 agonists: agonists of human LXR-beta; shares compounds with hgDAF-12 ag; HEK293 Gal4-LXR luciferase reporter, 24 h; activation, % at 6.8 µM; 3,300 tested, under 10 active; AID 743051;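 active = mean activation of the triplicate above a set limit carried over from the primary screen, none filed active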
* marks the source's active call; other numbers are inactive results; / = no result shown; ! = a repeat was not active.

SMILES	DAX1 inh-1	hgDAF-12 ag	hcDAF12 agonist	ssDAF-12 act	DAX1 inh-2	DAX1 inh confirm	SF1 mutant ctr	LXRb hcDAF ctr	hcDAF12 conf	hgDAF12 conf	LXR ag 2
COc1ccc2oc(C(=O)NN3C(C)CCCC3C)c(C)c2c1 (configuration not stated)	1	-4	-1	-2	0	/	/	/	/	/	/
CN(C)c1ccc(/C=N/NC(=O)c2ccccc2Cl)cc1	-2	5	1	-1	-1	/	/	/	/	/	/
COc1ccc2c(=O)c(-c3ccccc3)coc2c1	6.2*	21*	6.8*	0	2	12*	8.2*	1	5	17*	1
NC1=NC2(CCCCC2)N=C(Nc2ccc(Br)cc2)N1	0	-3	-2	-1	0	/	/	/	/	/	/
C=CCOC(=O)/C(=C\C=C\c1ccccc1)NC(=O)c1ccccc1	0	0	-2	-2	1	/	/	/	/	/	/
COc1ccc(C2=NN3C(C2)c2ccccc2OC32C(=O)N(C)c3ccccc32)cc1 (configuration not stated)	6.6*	17*	12*	2.4*	3	4.0*	4.8*	0	2	22*	1
O=[N+]([O-])c1cc(Cl)ccc1-c1nc(-c2ccccc2)no1	4.7*	25*	11*	4.0*	4.5*	14*	7.7*	2	9.9*	18*	1
Cc1cccc(-c2nnc(SCC(=O)c3ccc(F)cc3)n2C)c1	0	-1	-3	-1	/	/	/	/	/	/	/
CC(C)C[C@H]1COc2cc(Br)ccc2S(=O)(=O)N1Cc1cn(Cc2ccc(Br)cc2)nn1	0	0	-1	-2	/	/	/	/	/	/	/
COc1ccc2nc(NC(=O)C3CCCO3)sc2c1 (configuration not stated)	5.8*	15*	4	0	4.3*	11*	6.1*	/	/	12*	1
Cc1cc(O)c(-c2cc(C(=O)Nc3cccnc3)[nH]n2)cc1C	4.8*	20*	6.3*	1	3	16*	7.0*	/	/	16*	1
O=C1c2ccccc2C(=O)c2c(O)c(O)cc(O)c21	0	5	2	0	-1	/	/	/	/	/	/
C[C@@H]1COc2cc(Br)ccc2S(=O)(=O)N1Cc1cn(Cc2ccc(C(F)(F)F)cc2)nn1	1	0	0	-1	/	/	/	/	/	/	/
COc1cc(NC(=O)C/C(C)=N/NC(=O)Cc2ccccc2)c(OC)cc1Cl	-1	1	4	-1	-1	/	/	/	/	/	/
O=C(/C=C/c1ccc(Cl)cc1Cl)Nc1cccc(S(=O)(=O)NC2=NCCC2)c1	5.4*	18*	4	0	0	9.4*	5.0*	/	/	14*	1
Cc1onc(-c2ccc(Cl)cc2)c1-c1ccn(S(=O)(=O)c2ccccc2)n1	-1	2	1	-1	/	/	/	/	/	/	/
CCCCNc1c(-c2ccc(SC(C)CC)cc2)nc2ccccn12 (configuration not stated)	5.3*!	11*	6.7*!	2.6*!	2	6.3*	3.4*	1	5	16*	1
CSc1ccc(/C=N/Nc2ccc(Cl)c(C(=O)O)c2)cc1	6.7*	14*	5	0	1	17*	5.9*	/	/	29*	1
O=C(CSc1nc2ccccc2o1)Nc1nc2ccc(Br)cc2s1	0	0	0	-2	1	/	/	/	/	/	/
O=C(COC(=O)c1nc(Cl)ccc1Cl)NCc1ccc(Cl)cc1	0	-1	0	0	0	/	/	/	/	/	/
COc1ccc2nc(Nc3ccccc3OC)sc2c1	6.4*	20*	11*	1.6*	0	17*	10*	2	8.7*	22*	1
Cc1ccc(-c2cc(-c3ccccc3)c(C#N)c(N)n2)o1	-1	-1	-1	-1	-1	/	/	/	/	/	/
Cc1ccc(S(=O)(=O)N2C[C@@H](C)[C@]3(C2)[C@H](O)[C@H](OC(=O)NCc2ccco2)C[C@H]2C(=O)N(c4ccccc4)C(=O)[C@H]23)cc1	-1	1	1	-1	-1	/	/	/	/	/	/
COCCN(CC(=O)Nc1cc(Cl)ccc1-n1cncn1)Cc1nc2ccccc2c(=O)[nH]1	-1	-1	-1	-1	0	/	/	/	/	/	/
COc1ccc(-c2noc(C3CCCN(C(=O)N[C@@H]4C[C@H]4c4ccccc4)C3)n2)cc1 (some centres not stated)	2	8	2	-1	/	/	/	/	/	/	/
SMILES	DAX1 inh-1	hgDAF-12 ag	hcDAF12 agonist	ssDAF-12 act	DAX1 inh-2	DAX1 inh confirm	SF1 mutant ctr	LXRb hcDAF ctr	hcDAF12 conf	hgDAF12 conf	LXR ag 2
COc1ccc(/C=N/Nc2nc3ccccc3o2)cc1O	5.5*	15*	12*	1	0	5.4*	2	1	6.6*	7	1
Cn1cccc1C(=O)Nc1ccc(N2CCOCC2)cc1	8.2*	18*	4	1	1	8.3*	4.4*	/	/	16*	1
CC(=O)c1ccc(NC(=O)Nc2ccc(Cl)cc2)cc1	6.5*	15*	7.1*	0	2	6.6*	5.8*	1	7.4*	16*	1
O=C(C(=O)N1CCC(CNS(=O)(=O)c2ccccc2OC(F)(F)F)CC1)c1cccs1	0	1	-1	-1	/	/	/	/	/	/	/
Cc1ccc(NC(=O)COc2ccccc2C=O)cc1Cl	4.5*	20*	5.8*	1	0	9.6*	5.4*	/	/	15*	1
COc1ccc(NC(=O)CCc2nnc3ccc(NCc4ccc5c(c4)OCO5)nn23)cc1	0	-1	-3	-1	0	/	/	/	/	/	/
COc1ccc(C(=O)NC(=O)NC2(C(Cl)(Cl)Cl)OCCO2)cc1	12*	25*	9.7*	1.0*	3	16*	6.0*	1	9.1*	20*	1
O=C(O)c1ccc(Nc2nc(-c3ccccc3)cs2)cc1	5.0*	15*	5	1	2	13*	7.7*	/	/	16*	1
COC(=O)[C@]12C=CCN1[C@H](c1ccc(C(F)(F)F)cc1)c1c(c3ccccc3n1S(=O)(=O)c1ccc(C)cc1)C2	1	1	3	-1	/	/	/	/	/	/	/
CC(=O)Oc1ccc(C(=O)NCCc2ccccc2)cc1	7.2*	15*	4	1	1	12*	5.3*	/	/	14*	1
